About 7,900 targets were measured; listed, in parts, are those with a hit and a random draw of the rest. About 0.6% of all pairs of compound and target were hits.
What follows are targets tested with CC(C)(C)Cn1c(N)nc2ccc(-c3[nH]c(C(C)(C)C)nc3-c3ccc(F)cc3)nc21 [ralimetinib] (assay: log2 fold change, soluble protein after heating vs DMSO (PISA); higher = thermal stabilisation; K562 cells, 10 uM, 30 min; active = over 0.2 and 3.5 SD of the protein, either way, in both replicates (recomputed)).
In short: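 Soluble protein was quantified by TMTpro 16plex LC-MS/MS after channel sums were equalised. It was obtained as the supernatant after 21,000xg for 90 min from pooled aliquots of K562 cells (2×10^6 cells/mL, 10 μM compound, 30 min) heated for 3 min across 48°C-58°C and extracted in PBS with 0.5% NP-40 at 4°C. Thermal stability values are relative to control samples and come from duplicates. They are given as log2 fold changes.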
UniProt P31321, sequence (P31321 whole entry, looked up): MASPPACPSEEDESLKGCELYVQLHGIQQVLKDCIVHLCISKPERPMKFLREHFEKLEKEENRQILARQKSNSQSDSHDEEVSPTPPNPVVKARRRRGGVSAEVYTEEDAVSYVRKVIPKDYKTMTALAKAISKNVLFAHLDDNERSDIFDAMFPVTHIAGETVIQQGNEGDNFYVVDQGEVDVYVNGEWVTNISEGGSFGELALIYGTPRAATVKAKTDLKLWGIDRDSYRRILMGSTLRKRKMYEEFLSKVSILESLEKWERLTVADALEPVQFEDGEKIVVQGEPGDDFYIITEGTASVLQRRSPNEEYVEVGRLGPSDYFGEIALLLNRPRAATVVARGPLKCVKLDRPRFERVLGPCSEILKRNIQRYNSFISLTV
UniProt Q13362, sequence (Q13362 whole entry, looked up): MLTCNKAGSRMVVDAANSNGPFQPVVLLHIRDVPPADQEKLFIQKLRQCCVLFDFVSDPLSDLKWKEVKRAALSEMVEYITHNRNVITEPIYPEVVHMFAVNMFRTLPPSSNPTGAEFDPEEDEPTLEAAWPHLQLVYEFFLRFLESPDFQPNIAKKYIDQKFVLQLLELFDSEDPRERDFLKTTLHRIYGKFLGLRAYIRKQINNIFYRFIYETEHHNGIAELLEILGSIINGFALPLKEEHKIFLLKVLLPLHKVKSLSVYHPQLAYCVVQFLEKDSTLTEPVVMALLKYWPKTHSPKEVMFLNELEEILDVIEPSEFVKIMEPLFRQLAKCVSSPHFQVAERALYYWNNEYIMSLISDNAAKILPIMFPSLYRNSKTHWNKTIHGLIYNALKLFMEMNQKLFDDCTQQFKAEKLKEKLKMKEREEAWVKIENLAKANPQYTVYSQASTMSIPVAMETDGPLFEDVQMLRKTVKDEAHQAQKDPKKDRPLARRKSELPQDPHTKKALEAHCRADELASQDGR
UniProt P46019, sequence (P46019 whole entry, looked up): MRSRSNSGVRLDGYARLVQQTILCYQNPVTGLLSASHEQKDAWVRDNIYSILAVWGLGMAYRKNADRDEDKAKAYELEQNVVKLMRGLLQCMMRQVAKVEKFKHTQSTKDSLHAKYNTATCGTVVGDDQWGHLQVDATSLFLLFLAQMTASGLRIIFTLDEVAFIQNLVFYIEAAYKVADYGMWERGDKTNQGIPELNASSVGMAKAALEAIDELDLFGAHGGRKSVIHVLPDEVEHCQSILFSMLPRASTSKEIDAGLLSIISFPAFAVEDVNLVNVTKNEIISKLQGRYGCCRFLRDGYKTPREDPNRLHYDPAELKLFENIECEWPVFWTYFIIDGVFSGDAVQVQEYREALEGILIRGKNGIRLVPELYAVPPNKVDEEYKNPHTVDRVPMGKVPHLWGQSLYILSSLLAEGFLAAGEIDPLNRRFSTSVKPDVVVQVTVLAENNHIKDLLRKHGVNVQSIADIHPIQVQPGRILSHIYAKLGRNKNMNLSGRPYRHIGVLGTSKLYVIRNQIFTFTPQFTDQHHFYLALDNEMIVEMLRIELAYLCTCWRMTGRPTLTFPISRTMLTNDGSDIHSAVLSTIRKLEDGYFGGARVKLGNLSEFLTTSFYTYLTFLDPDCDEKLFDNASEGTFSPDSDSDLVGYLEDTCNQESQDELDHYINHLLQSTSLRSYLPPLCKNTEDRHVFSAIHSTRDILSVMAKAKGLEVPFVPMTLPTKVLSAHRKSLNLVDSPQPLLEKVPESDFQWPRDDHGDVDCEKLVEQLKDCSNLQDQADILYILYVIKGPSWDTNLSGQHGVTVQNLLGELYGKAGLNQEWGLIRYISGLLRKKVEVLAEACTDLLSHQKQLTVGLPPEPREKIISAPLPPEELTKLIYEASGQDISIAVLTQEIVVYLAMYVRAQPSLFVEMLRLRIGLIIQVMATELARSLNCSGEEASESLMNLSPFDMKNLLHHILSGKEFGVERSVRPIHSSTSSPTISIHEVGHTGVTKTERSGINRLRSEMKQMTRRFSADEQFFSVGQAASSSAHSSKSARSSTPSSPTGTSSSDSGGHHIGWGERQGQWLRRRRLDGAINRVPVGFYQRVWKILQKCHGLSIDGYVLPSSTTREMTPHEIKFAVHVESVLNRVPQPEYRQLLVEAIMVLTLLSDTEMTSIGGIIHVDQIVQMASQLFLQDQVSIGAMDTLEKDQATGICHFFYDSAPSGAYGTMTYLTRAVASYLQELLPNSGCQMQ
UniProt Q9UKL6, sequence (Q9UKL6 whole entry, looked up): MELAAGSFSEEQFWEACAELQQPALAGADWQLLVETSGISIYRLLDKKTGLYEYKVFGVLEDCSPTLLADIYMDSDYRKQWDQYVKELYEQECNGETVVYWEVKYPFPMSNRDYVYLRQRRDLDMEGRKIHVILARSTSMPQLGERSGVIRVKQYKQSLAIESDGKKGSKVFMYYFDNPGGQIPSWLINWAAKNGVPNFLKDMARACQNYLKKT
UniProt P51665, sequence (P51665 whole entry, looked up): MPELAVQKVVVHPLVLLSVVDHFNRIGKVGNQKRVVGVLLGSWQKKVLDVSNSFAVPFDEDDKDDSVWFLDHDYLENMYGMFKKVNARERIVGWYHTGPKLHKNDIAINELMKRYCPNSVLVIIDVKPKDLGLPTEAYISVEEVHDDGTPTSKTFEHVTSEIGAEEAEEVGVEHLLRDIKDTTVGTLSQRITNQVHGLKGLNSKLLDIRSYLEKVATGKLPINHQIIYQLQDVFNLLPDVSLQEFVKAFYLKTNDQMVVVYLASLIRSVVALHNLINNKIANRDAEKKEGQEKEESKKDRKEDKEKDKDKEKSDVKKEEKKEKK
UniProt P46020, sequence (P46020 whole entry, looked up): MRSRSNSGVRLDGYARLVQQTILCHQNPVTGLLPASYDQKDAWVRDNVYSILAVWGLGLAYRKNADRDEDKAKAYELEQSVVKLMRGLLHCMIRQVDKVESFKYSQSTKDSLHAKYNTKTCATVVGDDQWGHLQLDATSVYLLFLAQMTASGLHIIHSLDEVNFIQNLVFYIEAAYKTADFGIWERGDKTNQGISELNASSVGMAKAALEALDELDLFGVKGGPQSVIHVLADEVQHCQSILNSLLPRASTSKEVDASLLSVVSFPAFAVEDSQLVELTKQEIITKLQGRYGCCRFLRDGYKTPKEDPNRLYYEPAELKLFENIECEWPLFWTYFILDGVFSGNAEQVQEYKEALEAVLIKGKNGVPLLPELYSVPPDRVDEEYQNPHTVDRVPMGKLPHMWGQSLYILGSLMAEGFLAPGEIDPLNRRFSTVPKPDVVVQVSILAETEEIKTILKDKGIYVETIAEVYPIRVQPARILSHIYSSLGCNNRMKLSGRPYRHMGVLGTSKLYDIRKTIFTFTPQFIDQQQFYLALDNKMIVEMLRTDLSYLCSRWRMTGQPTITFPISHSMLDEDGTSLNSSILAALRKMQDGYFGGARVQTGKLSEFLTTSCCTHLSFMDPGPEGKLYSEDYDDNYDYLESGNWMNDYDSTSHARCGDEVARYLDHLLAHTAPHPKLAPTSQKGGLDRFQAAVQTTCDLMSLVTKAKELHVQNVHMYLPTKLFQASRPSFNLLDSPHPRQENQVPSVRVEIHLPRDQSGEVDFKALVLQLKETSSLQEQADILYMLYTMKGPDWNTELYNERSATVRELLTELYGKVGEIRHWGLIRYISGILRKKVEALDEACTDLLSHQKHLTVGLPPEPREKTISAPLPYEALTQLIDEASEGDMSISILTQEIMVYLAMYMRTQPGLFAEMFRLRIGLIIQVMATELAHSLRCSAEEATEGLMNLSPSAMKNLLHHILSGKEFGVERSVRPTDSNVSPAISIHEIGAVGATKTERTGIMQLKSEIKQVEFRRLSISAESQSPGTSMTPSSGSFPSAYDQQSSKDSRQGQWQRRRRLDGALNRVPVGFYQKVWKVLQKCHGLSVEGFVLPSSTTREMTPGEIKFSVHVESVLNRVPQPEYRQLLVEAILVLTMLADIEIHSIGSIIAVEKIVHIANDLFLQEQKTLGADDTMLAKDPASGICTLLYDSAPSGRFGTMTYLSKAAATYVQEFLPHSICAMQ
UniProt Q6GMV3, sequence (Q6GMV3 whole entry, looked up): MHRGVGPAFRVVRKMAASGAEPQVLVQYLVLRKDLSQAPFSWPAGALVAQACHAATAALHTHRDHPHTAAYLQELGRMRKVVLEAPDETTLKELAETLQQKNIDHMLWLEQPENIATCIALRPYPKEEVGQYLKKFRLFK
UniProt Q9NP80, sequence (Q9NP80 whole entry, looked up): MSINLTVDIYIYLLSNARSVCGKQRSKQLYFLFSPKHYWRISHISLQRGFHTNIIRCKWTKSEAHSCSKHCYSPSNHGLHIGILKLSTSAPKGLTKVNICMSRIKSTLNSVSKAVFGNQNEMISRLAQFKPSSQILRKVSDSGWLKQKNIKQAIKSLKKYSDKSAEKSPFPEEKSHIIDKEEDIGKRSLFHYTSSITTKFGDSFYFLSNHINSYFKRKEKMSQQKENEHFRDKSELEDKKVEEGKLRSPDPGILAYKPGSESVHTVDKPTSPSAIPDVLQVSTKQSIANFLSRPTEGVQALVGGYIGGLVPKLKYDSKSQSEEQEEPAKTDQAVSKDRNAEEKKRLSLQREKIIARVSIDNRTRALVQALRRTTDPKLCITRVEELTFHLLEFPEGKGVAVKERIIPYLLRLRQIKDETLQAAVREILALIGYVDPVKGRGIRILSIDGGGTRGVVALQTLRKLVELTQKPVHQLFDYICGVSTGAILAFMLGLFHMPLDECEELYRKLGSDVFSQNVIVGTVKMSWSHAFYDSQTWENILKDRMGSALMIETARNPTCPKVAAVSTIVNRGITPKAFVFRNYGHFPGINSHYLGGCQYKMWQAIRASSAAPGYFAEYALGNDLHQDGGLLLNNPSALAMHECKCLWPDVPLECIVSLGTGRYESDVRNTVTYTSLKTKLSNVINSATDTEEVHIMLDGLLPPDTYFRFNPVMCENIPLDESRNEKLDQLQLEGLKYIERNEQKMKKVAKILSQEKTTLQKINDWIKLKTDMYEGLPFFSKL
UniProt Q9Y244, sequence (Q9Y244 whole entry, looked up): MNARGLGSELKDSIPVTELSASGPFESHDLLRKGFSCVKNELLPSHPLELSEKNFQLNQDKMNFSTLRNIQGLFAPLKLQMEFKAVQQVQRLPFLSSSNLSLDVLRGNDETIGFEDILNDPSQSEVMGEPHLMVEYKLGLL
In the case of PCLAF (UniProt Q15004), the log2 fold change is reported as -0.012 (inactive). For PTGFRN (UniProt Q9P2B2), the log2 fold change was -0.029 (inactive). In the case of PSMD7 (UniProt P51665), the log2 fold change is reported as 0.01 (inactive). POTEI (UniProt P0CG38) was tested, and the log2 fold change was 0.003 (inactive). POMP (UniProt Q9Y244) was tested, and the log2 fold change was -0.022 (inactive). PRKACB isoform 2 (UniProt P22694) was tested, and the log2 fold change was -0.035 (inactive). With PPP2R5A (UniProt Q15172) the log2 fold change was 0.066 (inactive). PHKA2 (UniProt P46019) was tested, and the log2 fold change was 0.011 (inactive). With PCTP (UniProt Q9UKL6) the log2 fold change was -0.081 (inactive). In the case of PEX11B (UniProt O96011), the log2 fold change is reported as 0.005 (inactive). In the case of PRKAR1B (UniProt P31321), the log2 fold change is reported as 0.143 (inactive). PTPMT1 (UniProt Q8WUK0) was tested, and the log2 fold change was -0.144 (inactive). POLD1 (UniProt P28340) was tested, and the log2 fold change was -0.02 (inactive). With PSMD9 (UniProt O00233) the log2 fold change was -0.029 (inactive). In the case of QRICH1 (UniProt Q2TAL8), the log2 fold change is reported as 0.055 (inactive). For PNPLA8 (UniProt Q9NP80), the log2 fold change was -0.005 (inactive). In the case of POLA1 (UniProt P09884), the log2 fold change is reported as -0.018 (inactive). For PSMD1 (UniProt Q99460), the log2 fold change was 0.061 (inactive). In the case of PHKA1 (UniProt P46020), the log2 fold change is reported as -0.03 (inactive). With PPP2R5C isoform 5 (UniProt Q13362) the log2 fold change was -0.044 (inactive). PTRHD1 (UniProt Q6GMV3) was tested, and the log2 fold change was -0.049 (inactive). With PSMC5 (UniProt P62195) the log2 fold change was -0.014 (inactive). In the case of PDLIM7 (UniProt Q9NR12), the log2 fold change is reported as 0.08 (inactive).
